Consider 20 molecules from PubChem BioAssay (NCATS).

Inconclusive results are not listed. Where a call stands in place of a potency, no number is given. Activity calls are given as the source filed them. The call rests on the fitted dose curve; in most records, active means well fitted cell-killing curve with a large enough effect; inconclusive means small, poorly fitted or top-dose-only effect; inactive means flat fitted curve, though single readings scatter.
Potency means the concentration at half of the fitted maximal effect.

The assay is described as follows: Cell Viability - LYMP2-009 (AID 968).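 Further: cells exposed to compound for 24 h at 37 °C; nearly all actives have a fitted effect of over 55% in size.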 The conditions noted are these: LYMP2-009 lymphoblastoid cell viability; series mostly up to 92.2 µM. An excerpt: NIH Chemical Genomics Center [NCGC]
NIH Molecular Libraries Screening Centers Network [MLSCN]
National Institutes of Environmental Health Sciences [NIEHS]
National Toxicology Program [NTP]
We have developed a 1536-well cell-based assay for quantitative high throughput screening (qHTS) against a number of cell lines to determine in vitro cytotoxicity of small molecules. This particular assay uses a human lymphoblastoid cell line (LYMP2-009) purchased from Coriell Institute for Medical Research.
NCGC Assay Protocol Summary:
The CellTiter-Glo luminescent cell viability assay (Promega) is a homogeneous method to measure the number of viable cells in culture. The end point readout of this assay is based on quantitation of intracellular ATP, an indicator of metabolic activity, using the luciferase reaction. Luciferase catalyzes the oxidation of beetle Luciferin to oxyluciferin and light in the presence of ATP. The luminescent signal is proportional to amount of ATP present.
Using the CellTiter-Glo luminescent cell viability assay, the amount of cellular ATP was measured in the lymphoblastoid cell line with complete culture medium following compound treatment for 24 hours. The assay was performed in opaque white Kalypsys 1536-well plates. In the screen, tetraoctylammonium bromide was used as positive control. Library compounds were measured for their ability to cause acute toxicity in the cell line, as reflected by a decrease in intracellular ATP levels, in a concentration-dependent manner. […] AC50 values were determined from concentration-response data modeled with the standard Hill equation.
qHTS protocol for CellTiter Glo lymphoblastoid cellular assay
[Step] [Parameter] [Value] [Description]
1. Reagent; 5 uL; 2500 lymphoblastoid cells/well
2. Time; 5 hr; 37 C incubation
4. Controls; 23 nL; Tetraoctylammonium bromide 6.4pM to 92 uM
5. Time; 24 hr; 37 C incubation
6. Reagent; 5 uL; CellTiter Glo reagent
7. Time; 30 min; Room Temperature
8. Detection; Luminescence; Viewlux plate reader
Keywords: cell viability, cytotoxicity, lymphoblastoid cell line, luminescence, NTPHTS, NTPHTS_NCGC, NIEHS, DSSTox, MLSMR, MLSCN, NIH Roadmap, qHTS, NCGC
On to `Nc1ccc(O)cc1`, for which the Potency is 31.6 µM (active).
Consider `Oc1ccccc1`, for which the Potency result was “inactive”.
For `CC(C)(C)c1ccc(O)c(O)c1` the value was 39.8 µM (active); for `C1=CC2C3C=CC(C3)C2C1` (stereo not given), “inactive”.
Regarding `Cc1cc(C(C)(C)C)c(O)c(C(C)(C)C)c1`, the Potency entry was “inactive”.
For `CCCCCCCCCCCCCCCC[n+]1ccccc1` the value was 15.8 µM (active).
For `CC(C)(c1ccc(O)cc1)c1ccc(O)cc1`, the Potency result was “inactive”.
As to `CC(C)C(C)(C)C(C)(C)C(C)(C)S`, the Potency entry is “inactive”.
For `Nc1cccc2c(N)cccc12` the value was “inactive”; for `O=C(NO)c1ccccc1`, “inactive”; for `CCCCC(CC)COC(=O)c1ccccc1C(=O)O` (stereo not given), “inactive”.
For the molecule `O=C(Oc1ccccc1)c1ccccc1O`, the Potency result is “inactive”.
For `Nc1c2ccccc2nc2ccccc12` the value was 10 µM (active); for `OCc1c[nH]c2ccccc12`, “inactive”.
The value for `COc1cc(C=O)ccc1O` was “inactive”; that for `CCCC(=O)c1cc(O)c(O)cc1O` was “inactive”.
The value for `Cc1ccc(O)cc1` was “inactive”; that for `O=C(c1ccccc1)c1ccccc1` was “inactive”.
Take `c1ccc2occc2c1`: the Potency entry is “inactive”.
For `Brc1ccccc1-c1ccccc1` the value was “inactive”.
